Values joined by “and” are separate entries in the source; they are usually repeats but may differ in a detail not shown here. Identical values can stand only once. Results filed as inconclusive are left out. Active and inactive are the calls of the source. Unless noted, calls follow the shape of the dose curve; as a rule, active = well fitted curve in the direction sought with a large enough effect; inconclusive = small, poorly fitted or top-dose-only effect, or another doubt; inactive = no such curve, though single readings can be large; an effect the other way counts as inactive or inconclusive.

The target in test [1] is Cytochrome P450 1A2 (Homo sapiens) (UniProt P05177). Nature of the test: p450-cyp1a2 (AID 410; calls by dose curve; also: potency is read from the fitted curve at half-maximal effect;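 as to activity change, negative = inhibition: -100% = full effect of reference inhibitor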). The method in brief:
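Luminescent readout of luciferin formed from Luciferin-ME by human CYP1A2; data normalized against complete inhibition by 57 uM furafylline. Enzyme 20nM, substrate 100uM at Km, 100mM KPO4 buffer, 60 min reaction at room temperature.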

For test [2], the target named is Glucocorticoid receptor (Homo sapiens) (UniProt P04150). Nature of the test: GR-GFP Redistribution (AID 450;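 active = compounds whose dose series gives a full or clear partial fitted curve of increased nuclear translocation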; also: potency is read from the fitted curve at half-maximal effect). Particulars: U2OS GR-GFP nuclear translocation, laser cytometry, 2 h.
Test [3] has the same target. Nature of the test: GR-EFC Redistribution (AID 451; calls by dose curve; also: potency is read from the fitted curve at half-maximal effect). The settings on record: CHO-K1 GR-EFC translocation, beta-gal luminescence, 2 h. The gist of the method:
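CHO-K1 cells stably expressing nuclear-localized β-gal enzyme acceptor and GR fused C-terminally to the enzyme donor fragment; ligand-driven nuclear translocation restores β-gal by complementation. Compounds titrated up to 46 uM final, 2 h at 37 °C; luminescence read.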

Test [4] has as its target Mitogen-activated protein kinase 10 (Mus musculus) (UniProt Q61831). Nature of the test: JNK3 AlphaScreen Assay (AID 530; active = well fitted curve in either direction with a large enough effect, not every such curve was filed as active;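 also: kinase came from lysate of stimulated human HepG2 cells; signal reports phosphorylation of biotinylated GST-cJun 1-79 at Ser73 with 10 µM ATP; % is scaled to controls: 0 for no effect and ±100 for the full control effect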). The method in brief: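 Inhibitors reduce antibody binding to phosphorylated biotin-cJun, lowering AlphaScreen luminescence. Lysates from HepG2 cells pre-activated by IL-1beta plus TNF-alpha supplied JNK3; compounds were titrated.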
The nature of test [5]: qHTS Assay for Lipid Storage Modulators (AID 1519; calls by dose curve; as to activity change, negative = inhibition: % is scaled to controls: 0 for no effect and ±100 for the full control effect). The settings on record: Drosophila S3 cells, BODIPY lipid droplet/cell ratio, laser cytometry, cells loaded with oleic acid. The method in brief: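 Cells seeded at 5,000 per well were treated with compounds over a concentration series and loaded with oleic acid (400 uM, as added). Lipid droplet fluorescence (488 nm excitation, 500-530 nm channel) was read by laser-scanning cytometry and normalized to 20 uM Triacsin C.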
(qHTS replaces the single test concentration by a dilution series.)

Test [6] has as its target Ubiquitin carboxyl-terminal hydrolase 1 (Homo sapiens) (UniProt O94782). Nature of the test: Inhibitors of USP1/UAF1: Pilot qHTS (AID 504865).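 Also: rhodamine fluorescence freed from ubiquitin-rhodamine substrate followed over time; top concentration of the series differs between compounds; % is scaled to controls: 0 for no effect and ±100 for the full control effect; nearly all actives have a fitted effect of over 35% in size.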 The method in brief:
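In 50mM HEPES pH 7.8 containing 0.5mM EDTA, 1mM TCEP, 0.1 mg/ml BSA and 0.01% Tween-20, 1nM USP1/UAF1 is exposed to compound for 15 min, then Ub-Rho (150nM final) is added and fluorescence is read over time.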

In test [7] the target is Cytochrome P450 3A4 (Homo sapiens) (UniProt P08684). Nature of the test: qHTS Assay for Inhibitors and Substrates of Cytochrome P450 3A4 (AID 884). Also: nearly all actives have a fitted effect of over 50% in size. Also: potency is read from the fitted curve at half-maximal effect. As to activity change, negative = inhibition: % is scaled to controls: 0 for no effect and ±100 for the full control effect. The gist of the method:
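20 nM human CYP3A4 with 25 uM Luciferin-PPXE (at KM) in 200 mM KPO4, preincubated 10 min with compound; NADPH regeneration started a 60 min RT reaction. Luciferin detected by luminescence, normalized to 57 uM ketoconazole as full inhibition.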

The target in test [8] is DNA dC->dU-editing enzyme APOBEC-3G (Homo sapiens) (UniProt Q9HC16). Nature of the test: qHTS for inhibitors of Vif-A3G interactions: Validation (AID 588379). Also: 0% is about no effect. The gist of the method:
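HeLa cells stably expressing Vif and A3G-eYFP, 700 cells/well, incubated overnight at 37 deg C, then exposed to compound overnight at 37 deg C. Inhibition of Vif-mediated degradation read as increased yellow fluorescence (Ex 488/Em 500-530) by laser-scanning cytometry.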

Test [9] in a line: Confirmation and Secondary Assay for Modulators of Hemoglobin Beta Chain Splicing at IVS2 654 locus (AID 910).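 Also: per-well total GFP intensity by laser scanning cytometry after 2-day treatment; % of control where 0% means no effect.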 The gist of the method:
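HeLa cells stably carrying EGFP interrupted by mutant beta-globin IVS2-654 intron (CMV-driven) were treated with compound for 2 days at 37C; corrected splicing was scored as total peak GFP intensity per well (488 nm excitation, 500-520 nm emission).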

The nature of test [10]: Confirmation and Secondary Assay for Modulators of Hemoglobin Beta Chain Splicing at IVS2 705 locus (AID 930).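 Also: HeLa cells stably expressing the EGFP-705 splicing reporter; GFP fluorescence per well restored by corrected splicing of the IVS2-705 intron in EGFP; % of control where 0% means no effect.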 The gist of the method:
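Per-well GFP, captured at 1 x 8 µm resolution with 488 nm excitation, served as the read-out for HeLa EGFP-705 cells incubated 2 days with test compound versus DMSO.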

For test [11], the target named is ATP-dependent 6-phosphofructokinase (Trypanosoma brucei brucei) (UniProt O15648). Nature of the test: qHTS Assay to Find Inhibitors of T. brucei phosphofructokinase: hit validation (AID 492961).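 Also: luminescence reports ADP formed as PFK phosphorylates fructose-6-phosphate with ATP; % is scaled to controls: 0 for no effect and ±100 for the full control effect.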 The method in brief: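 PFK 1.25 nM, F6P 0.5 mM, ATP 0.1 mM, MgCl2 5 mM, 0.1 M TEA pH 8.0, Tween20 0.01%, BSA 0.1%; 45 min RT. ADP-Glo two-step detection, luminescence. qHTS titration; curve fitting with curve-class categorization.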

For test [12], the target named is Luciferin 4-monooxygenase (Photinus pyralis) (UniProt P08659). Nature of the test: Biochemical firefly luciferase enzyme assay for NPC (AID 624030).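 Also: purified P. pyralis luciferase at 10 nM with luciferin and ATP substrate; 0% = DMSO and -100% = full luciferase inhibition by PTC124 control; nearly all actives have a fitted effect of over 70% in size.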 The method in brief: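 Counter-screen for direct inhibition of the luciferase enzyme by approved-drug library compounds, run at 10 nM enzyme in 50 mM Tris acetate (final). Luminescence was read within 5 min of enzyme-buffer addition and normalized to PTC124 versus DMSO (0%).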

Test [13] in a line: qHTS profiling for inhibitors of Plasmodium falciparum proliferation (AID 504749).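 Also: 0% = DMSO vehicle and full inhibition = artemisinin control; nearly all actives have a fitted effect of over 60% in size.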 The settings on record: P. falciparum in erythrocytes, SYBR Green DNA, 72 h, at 28.7 µM (top of the series). The gist of the method:
(§1)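 Parasite proliferation within erythrocytes, 72 h exposure. Endpoint: SYBR Green I fluorescence after overnight lysis at room temperature. Controls: 0.29 uM artemisinin, DMSO.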

A further test concerns AS120. Described as above. The settings on record: P. falciparum in erythrocytes, SYBR Green DNA, 72 h; series mostly up to 28.7 µM. The method in brief:
as §1

A further test has as its system ATS189. The test is described as above. The settings on record: P. falciparum in erythrocytes, SYBR Green DNA, 72 h; series mostly up to 28.7 µM. The method in brief:
as §1

The next test deals with CP247. Described as above. Particulars: P. falciparum in erythrocytes, SYBR Green DNA, 72 h; series mostly up to 28.7 µM. The gist of the method:
as §1

The subject of the next test is CP269. The description is as above. The settings on record: P. falciparum in erythrocytes, SYBR Green DNA, 72 h; series mostly up to 28.7 µM. The gist of the method: as §1
A further test concerns ECU. Described as above. The settings on record: P. falciparum in erythrocytes, SYBR Green DNA, 72 h; series mostly up to 28.7 µM. The gist of the method:
as §1

For a further test, the system named is TAB109. The description is as above. Particulars: P. falciparum in erythrocytes, SYBR Green DNA, 72 h; series mostly up to 12.8 µM. The gist of the method: as §1
In test [14] the target is Cytochrome P450 3A4 (Homo sapiens) (UniProt P08684). Nature of the test: qHTS Assay for Activators of Cytochrome P450 3A4 (AID 885). Also: nearly all actives have a fitted effect of over 65% in size. The method in brief: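 Signal was normalized against complete inhibition by 57 uM ketoconazole. The reaction used 20nM CYP3A4 with 25uM Luciferin-PPXE, 10-min compound preincubation and a 60-min NADPH-supported step at RT.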
Where [15] appears, read: measured here: cell count channel max response.
Setting [16] is: measured here: lipid channel max response.

Sequence of Glucocorticoid receptor (Homo sapiens) (P04150 whole entry, looked up): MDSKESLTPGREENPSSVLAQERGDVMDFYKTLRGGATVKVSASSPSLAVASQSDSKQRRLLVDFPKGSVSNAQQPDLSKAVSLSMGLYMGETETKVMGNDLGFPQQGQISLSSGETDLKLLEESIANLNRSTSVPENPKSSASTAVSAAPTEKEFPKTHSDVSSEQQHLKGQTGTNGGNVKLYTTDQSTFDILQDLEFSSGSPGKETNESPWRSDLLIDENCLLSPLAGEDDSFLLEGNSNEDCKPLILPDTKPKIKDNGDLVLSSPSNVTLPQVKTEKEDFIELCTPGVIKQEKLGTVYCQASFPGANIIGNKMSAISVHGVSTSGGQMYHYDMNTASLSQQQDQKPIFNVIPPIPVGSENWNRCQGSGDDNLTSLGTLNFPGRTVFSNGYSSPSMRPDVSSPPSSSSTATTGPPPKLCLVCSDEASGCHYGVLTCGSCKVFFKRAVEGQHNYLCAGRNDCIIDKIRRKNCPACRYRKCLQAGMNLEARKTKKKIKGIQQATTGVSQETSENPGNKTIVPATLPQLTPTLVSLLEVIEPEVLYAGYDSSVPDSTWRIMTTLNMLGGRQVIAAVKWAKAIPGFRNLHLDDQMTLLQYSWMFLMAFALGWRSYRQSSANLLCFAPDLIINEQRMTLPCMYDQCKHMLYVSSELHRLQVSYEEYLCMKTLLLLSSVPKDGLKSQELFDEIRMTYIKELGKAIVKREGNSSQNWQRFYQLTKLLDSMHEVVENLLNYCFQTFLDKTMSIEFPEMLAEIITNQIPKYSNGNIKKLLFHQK
Sequence of Cytochrome P450 3A4 (Homo sapiens) (P08684 whole entry, looked up): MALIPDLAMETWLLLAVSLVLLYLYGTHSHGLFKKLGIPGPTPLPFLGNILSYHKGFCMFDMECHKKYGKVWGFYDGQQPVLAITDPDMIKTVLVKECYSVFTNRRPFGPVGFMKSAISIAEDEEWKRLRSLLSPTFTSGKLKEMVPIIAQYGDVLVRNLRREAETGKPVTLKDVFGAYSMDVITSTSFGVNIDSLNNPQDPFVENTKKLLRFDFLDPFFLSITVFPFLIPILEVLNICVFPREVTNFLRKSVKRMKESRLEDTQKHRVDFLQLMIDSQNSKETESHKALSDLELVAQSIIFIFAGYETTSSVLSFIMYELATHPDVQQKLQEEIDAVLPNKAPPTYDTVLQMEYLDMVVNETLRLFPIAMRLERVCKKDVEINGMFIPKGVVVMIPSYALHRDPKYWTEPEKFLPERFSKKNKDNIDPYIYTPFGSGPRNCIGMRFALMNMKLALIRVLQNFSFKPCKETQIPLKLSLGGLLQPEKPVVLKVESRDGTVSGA
Sequence of Ubiquitin carboxyl-terminal hydrolase 1 (Homo sapiens) (O94782 whole entry, looked up): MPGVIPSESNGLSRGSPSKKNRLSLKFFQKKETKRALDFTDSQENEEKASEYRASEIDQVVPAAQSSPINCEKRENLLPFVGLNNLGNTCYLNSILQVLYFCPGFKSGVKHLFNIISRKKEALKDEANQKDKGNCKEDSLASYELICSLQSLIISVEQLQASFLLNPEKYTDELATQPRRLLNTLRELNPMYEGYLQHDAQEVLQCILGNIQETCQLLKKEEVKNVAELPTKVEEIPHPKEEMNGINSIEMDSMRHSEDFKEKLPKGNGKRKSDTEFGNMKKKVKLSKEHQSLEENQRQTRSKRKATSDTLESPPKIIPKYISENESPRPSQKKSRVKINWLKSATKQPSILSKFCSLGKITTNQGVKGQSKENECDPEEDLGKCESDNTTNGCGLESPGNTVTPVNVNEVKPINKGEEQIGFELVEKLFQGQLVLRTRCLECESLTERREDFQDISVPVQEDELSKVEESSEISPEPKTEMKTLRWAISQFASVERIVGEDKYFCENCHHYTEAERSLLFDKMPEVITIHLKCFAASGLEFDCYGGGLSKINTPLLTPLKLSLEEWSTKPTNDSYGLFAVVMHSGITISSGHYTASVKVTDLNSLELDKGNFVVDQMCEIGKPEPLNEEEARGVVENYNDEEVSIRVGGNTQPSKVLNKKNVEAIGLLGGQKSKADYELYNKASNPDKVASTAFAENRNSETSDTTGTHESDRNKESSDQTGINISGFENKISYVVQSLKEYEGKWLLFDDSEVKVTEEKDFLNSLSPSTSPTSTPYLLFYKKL
Sequence of Cytochrome P450 1A2 (Homo sapiens) (P05177 whole entry, looked up): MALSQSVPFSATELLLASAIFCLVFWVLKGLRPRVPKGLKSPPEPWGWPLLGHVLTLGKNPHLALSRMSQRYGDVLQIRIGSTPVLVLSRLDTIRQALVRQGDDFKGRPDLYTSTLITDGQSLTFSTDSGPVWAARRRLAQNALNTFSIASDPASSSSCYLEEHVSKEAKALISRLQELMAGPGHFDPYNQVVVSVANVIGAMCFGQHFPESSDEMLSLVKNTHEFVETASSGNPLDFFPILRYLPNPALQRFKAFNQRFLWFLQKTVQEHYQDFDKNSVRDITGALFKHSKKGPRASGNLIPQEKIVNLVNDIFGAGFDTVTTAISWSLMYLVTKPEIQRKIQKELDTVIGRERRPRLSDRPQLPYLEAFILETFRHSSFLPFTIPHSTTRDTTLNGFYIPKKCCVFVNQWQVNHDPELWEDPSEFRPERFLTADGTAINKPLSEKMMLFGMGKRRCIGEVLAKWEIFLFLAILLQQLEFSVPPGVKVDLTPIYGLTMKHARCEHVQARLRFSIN
Sequence of Luciferin 4-monooxygenase (Photinus pyralis) (P08659 whole entry, looked up): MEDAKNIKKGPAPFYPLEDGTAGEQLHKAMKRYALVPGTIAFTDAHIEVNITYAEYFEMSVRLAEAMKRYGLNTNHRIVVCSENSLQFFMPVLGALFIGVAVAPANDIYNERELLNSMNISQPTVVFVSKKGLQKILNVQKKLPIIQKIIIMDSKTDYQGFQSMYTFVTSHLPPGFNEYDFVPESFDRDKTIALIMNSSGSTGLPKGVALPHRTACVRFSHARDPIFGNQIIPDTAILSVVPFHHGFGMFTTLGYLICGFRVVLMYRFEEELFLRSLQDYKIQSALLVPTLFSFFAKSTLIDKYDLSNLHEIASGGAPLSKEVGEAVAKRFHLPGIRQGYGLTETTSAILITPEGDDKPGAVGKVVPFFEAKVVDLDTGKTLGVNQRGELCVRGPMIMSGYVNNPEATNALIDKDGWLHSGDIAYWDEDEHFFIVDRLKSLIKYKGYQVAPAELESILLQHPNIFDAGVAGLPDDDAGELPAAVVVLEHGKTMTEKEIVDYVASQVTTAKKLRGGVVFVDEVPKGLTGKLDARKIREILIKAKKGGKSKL
Sequence of DNA dC->dU-editing enzyme APOBEC-3G (Homo sapiens) (Q9HC16 whole entry, looked up): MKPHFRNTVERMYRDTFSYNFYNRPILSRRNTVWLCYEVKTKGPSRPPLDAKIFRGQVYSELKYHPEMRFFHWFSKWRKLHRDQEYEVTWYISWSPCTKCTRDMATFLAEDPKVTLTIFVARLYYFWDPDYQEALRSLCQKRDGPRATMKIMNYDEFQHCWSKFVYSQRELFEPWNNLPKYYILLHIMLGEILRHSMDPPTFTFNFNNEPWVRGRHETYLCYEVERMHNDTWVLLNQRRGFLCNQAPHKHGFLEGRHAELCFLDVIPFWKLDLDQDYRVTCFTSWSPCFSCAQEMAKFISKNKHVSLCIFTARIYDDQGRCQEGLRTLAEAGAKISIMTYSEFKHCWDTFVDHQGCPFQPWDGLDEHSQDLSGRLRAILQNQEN
Sequence of ATP-dependent 6-phosphofructokinase (Trypanosoma brucei brucei) (O15648 whole entry, looked up): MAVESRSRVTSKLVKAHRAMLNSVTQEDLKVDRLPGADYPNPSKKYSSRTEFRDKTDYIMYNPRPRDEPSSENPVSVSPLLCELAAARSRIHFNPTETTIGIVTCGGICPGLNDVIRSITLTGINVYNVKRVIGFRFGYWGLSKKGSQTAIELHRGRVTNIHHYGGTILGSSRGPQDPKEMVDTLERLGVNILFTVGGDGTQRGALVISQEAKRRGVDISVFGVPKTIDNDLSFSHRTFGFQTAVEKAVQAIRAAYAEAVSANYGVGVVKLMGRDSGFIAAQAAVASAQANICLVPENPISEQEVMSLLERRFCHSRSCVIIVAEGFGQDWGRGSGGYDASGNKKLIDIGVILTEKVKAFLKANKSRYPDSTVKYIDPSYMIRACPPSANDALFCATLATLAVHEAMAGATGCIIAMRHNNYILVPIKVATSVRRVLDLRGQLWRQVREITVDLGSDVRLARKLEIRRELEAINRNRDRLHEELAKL

Turning to `O=C1C=C2C=C[C@H]3C[C@@]2(O1)[C@H]1CCCCN31`, the Potency entry in test [1] and in [6] was “inactive” throughout. Further, the Potency is > 20.6 µM (inactive) and > 46 µM (inactive) in test [2]; > 20.6 µM (inactive) and > 46 µM (inactive) in test [3]. Besides, in test [4], the call was inactive. Also, the activity change, negative = inhibition in test [5] (at 25.7 µM (top of the series)) is -1.11% (inactive). Also, the max response in [5] (setting [15]) is -16.7%; in test [5] (setting [16]) it was -17.3%.
Regarding `C[N+]1=Cc2cc3c(cc2CC1)OCO3`, the Potency result in test [1] and in test [7] was “inactive” each time. For the same compound, the Potency in test [2] and in test [3] was > 46 µM (inactive) in each case. In addition, the compound was classed as inactive in [4] and in test [8]. Moreover, in [5] (at 57.5 µM (top of the series)), the activity change, negative = inhibition was 4.74% (inactive). Also, the max response in test [5] (setting [15]) came to 15.4%; in test [5] (setting [16]), 22.1%.
`O=C(O)COc1ccc(Cl)cc1Cl`: the compound was called inactive in test [4]. The Potency entry in [7], in test [9] and in test [6] was “inactive” in each case. Besides, the activity change, negative = inhibition in test [5] (at 57.5 µM (top of the series)) is -1.59% (inactive). The max response in [5] (setting [15]) is -3.68%; in [5] (setting [16]), -7.52%.
Regarding `ClC1=C(Cl)C2(Cl)C3C4CC(C5OC45)C3C1(Cl)C2(Cl)Cl` (configuration not stated), the result in test [4] was inactive. The Potency entry (in test [9]; in [10]; in test [11]; in test [12]; in the test on AS120; with ATS189) was “inactive” throughout. The Potency entry in the test with CP247, in the test with CP269, with ECU and with TAB109 was “inactive” in each case. Besides, the activity change, negative = inhibition in test [5] (at 57.5 µM (top of the series)) is 3.37% (inactive). The max response in [5] (setting [15]) stood at 8.98%; in test [5] (setting [16]), 15.6%. The activity, negative = inhibition in test [13] (parasite line A) is -12.8% (inactive); in test [13] (parasite line B), -9.6% (inactive).
With `COc1cc2c(cc1O)C[C@H]1c3c(cc(O)c(OC)c3-2)CCN1C`, the Potency in test [1] was 2.51 µM (active); in [2], > 20.6 µM (inactive) and > 46 µM (inactive); in test [3], > 20.6 µM (inactive) and > 46 µM (inactive). Moreover, the outcome in [4] was inactive. The Potency entry in [14] and in test [6] was “inactive” each time. For the same compound, the activity change, negative = inhibition in test [5] (at 25.7 µM (top of the series)) is 0.193% (inactive). For the same compound, the values for the max response in test [5] (setting [15]) and in test [5] (setting [16]) were 3.24% and 4.01%, respectively.
With `O=C1C(Cl)=C(Cl)C(=O)C(Cl)=C1Cl`, the result in [4] was inactive. In test [7], the Potency is 2 µM (active). The Potency result in test [14] and in test [9] was “inactive” throughout. In addition, the activity change, negative = inhibition in test [5] (at 57.5 µM (top of the series)) was -9.83% (inactive). In addition, the results for the max response in test [5] (setting [15]) and in test [5] (setting [16]) were -3.14% and -11.5%, respectively.
As for `COc1cc2c(c(OC)c1OC)-c1ccc(OC)c(=O)cc1[C@H](NC(C)=O)CC2`, the activity change, negative = inhibition in test [5] (at 25.7 µM (top of the series)) was -7.92% (inactive). Besides, the max response in test [5] (setting [15]) is -13.6%; in test [5] (setting [16]) it was -22.5%. Besides, the Potency entry in [6] is “inactive”.
For the compound `COc1cc2c(c(OC)c1OC)-c1ccc(O)c(=O)cc1[C@@H](NC(C)=O)CC2`, the Potency entry in [1] and in test [7] was “inactive” each time. Moreover, the Potency in [2] and in test [3] was > 46 µM (inactive) each time. The result in [4] was inactive. In addition, the activity change, negative = inhibition in test [5] (at 57.5 µM (top of the series)) is 3.54% (inactive). The max response came out at 16.1% in [5] (setting [15]) and 20.6% in [5] (setting [16]).
Consider `C[C@@]12CC[C@H](O)C[C@@H]1CC[C@H]1[C@H]2CC[C@@]2(C)[C@@H](C3=CC(=O)OC3)CC[C@]12O`, for which the values for the Potency in [2], in [3] and in test [7] were > 20.6 µM (inactive), > 20.6 µM (inactive) and 3.16 µM (active), respectively. The compound was called inactive in test [4]. Also, the Potency result in test [14] and in test [6] was “inactive” throughout. In [5] (at 25.7 µM (top of the series)), the activity change, negative = inhibition is -3.39% (inactive). For the same compound, the max response is -2.15% in test [5] (setting [15]) and -7.35% in test [5] (setting [16]).
